Results from PubChem BioAssay (NCATS).
Records with an inconclusive call do not appear. A call without a number means that no potency is given here. Activity calls are given as the source filed them. Calls follow the shape of the dose curve; as a rule, active = well fitted curve in the direction sought with a large enough effect; inconclusive = small, poorly fitted or top-dose-only effect, or another doubt; inactive = no such curve, though single readings can be large; an effect the other way counts as inactive or inconclusive.

Legend:
[1] = biological target: Voltage-gated inwardly rectifying potassium channel KCNH2 (Homo sapiens) (UniProt Q12809); assay: qHTS Assay for Small Molecule Inhibitors of the Human hERG Channel Activity (AID 588834);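 also: top concentration of the series differs between compounds; lower thallium flux fluorescence means stronger hERG block; nearly all actives have a fitted effect of over 50% in size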
How it was run: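 In hERG-transduced U2OS cells, dye-loaded for 1 hr at room temperature in dark, test compounds incubated 10 min at 37 °C before thallium stimulation. AC50 values derived by Hill modelling of concentration-response.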

[2] = biological target: Luciferin 4-monooxygenase (Photinus pyralis) (UniProt P08659); assay: Biochemical firefly luciferase enzyme assay for NPC (AID 624030);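 also: purified P. pyralis luciferase at 10 nM with luciferin and ATP substrate; series mostly up to about 59 µM; nearly all actives have a fitted effect of over 70% in size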
How it was run: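 Purified P. pyralis luciferase at 10 nM in 50 mM Tris Acetate (final), luminescence read within 5 minutes of enzyme addition to compounds. Activity normalised to PTC124 versus DMSO; concentration-response curves classed by r2, magnitude and activity.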

[3] = qHTS for Inhibitors of the vitamin D receptor (VDR): Hit Validation using a Texas Red Assay (AID 602201); settings: VDR coregulator binding, Texas Red fluorescence polarization; agonist-bound VDR ligand-binding domain; also: potency is read from the fitted curve at half-maximal effect
How it was run: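 Fluorescence polarization with 1.5 uM VDR-LBD, LG19078 and 7 nM Texas Red (final). After 2 hours at ambient temperature, read at Ex 595 nm/Em 615 nm.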

Voltage-gated inwardly rectifying potassium channel KCNH2 (Homo sapiens), sequence (Q12809 whole entry, looked up): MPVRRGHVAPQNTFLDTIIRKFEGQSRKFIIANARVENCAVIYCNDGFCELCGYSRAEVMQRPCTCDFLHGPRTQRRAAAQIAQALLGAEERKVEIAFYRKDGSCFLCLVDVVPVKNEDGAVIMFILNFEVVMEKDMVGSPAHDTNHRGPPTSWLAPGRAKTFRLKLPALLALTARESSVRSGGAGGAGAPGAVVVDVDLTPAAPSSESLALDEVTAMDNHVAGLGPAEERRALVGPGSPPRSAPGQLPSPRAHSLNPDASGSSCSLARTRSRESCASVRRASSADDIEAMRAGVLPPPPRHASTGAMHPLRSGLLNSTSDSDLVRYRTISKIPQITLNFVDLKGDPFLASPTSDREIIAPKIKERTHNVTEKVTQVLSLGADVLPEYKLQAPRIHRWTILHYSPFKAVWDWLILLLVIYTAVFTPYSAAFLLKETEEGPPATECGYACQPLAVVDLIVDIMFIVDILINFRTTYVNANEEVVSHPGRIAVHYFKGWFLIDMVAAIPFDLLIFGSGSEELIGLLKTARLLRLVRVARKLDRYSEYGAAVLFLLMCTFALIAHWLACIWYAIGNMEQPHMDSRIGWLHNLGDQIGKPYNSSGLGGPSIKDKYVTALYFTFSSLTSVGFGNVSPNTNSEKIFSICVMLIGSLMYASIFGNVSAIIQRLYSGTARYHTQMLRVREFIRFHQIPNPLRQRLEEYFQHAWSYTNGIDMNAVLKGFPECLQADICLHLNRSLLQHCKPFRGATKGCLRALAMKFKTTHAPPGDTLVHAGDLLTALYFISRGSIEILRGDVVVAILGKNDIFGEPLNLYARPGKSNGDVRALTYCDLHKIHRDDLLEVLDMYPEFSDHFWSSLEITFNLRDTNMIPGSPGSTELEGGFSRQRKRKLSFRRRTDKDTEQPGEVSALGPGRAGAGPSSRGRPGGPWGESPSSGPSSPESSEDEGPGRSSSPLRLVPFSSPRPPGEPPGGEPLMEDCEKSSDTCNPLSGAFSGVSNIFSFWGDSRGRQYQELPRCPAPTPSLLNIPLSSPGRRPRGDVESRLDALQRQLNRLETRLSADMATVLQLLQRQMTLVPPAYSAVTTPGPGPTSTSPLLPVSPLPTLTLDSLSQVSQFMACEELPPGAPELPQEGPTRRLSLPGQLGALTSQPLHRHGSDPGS
Luciferin 4-monooxygenase (Photinus pyralis), sequence (P08659 whole entry, looked up): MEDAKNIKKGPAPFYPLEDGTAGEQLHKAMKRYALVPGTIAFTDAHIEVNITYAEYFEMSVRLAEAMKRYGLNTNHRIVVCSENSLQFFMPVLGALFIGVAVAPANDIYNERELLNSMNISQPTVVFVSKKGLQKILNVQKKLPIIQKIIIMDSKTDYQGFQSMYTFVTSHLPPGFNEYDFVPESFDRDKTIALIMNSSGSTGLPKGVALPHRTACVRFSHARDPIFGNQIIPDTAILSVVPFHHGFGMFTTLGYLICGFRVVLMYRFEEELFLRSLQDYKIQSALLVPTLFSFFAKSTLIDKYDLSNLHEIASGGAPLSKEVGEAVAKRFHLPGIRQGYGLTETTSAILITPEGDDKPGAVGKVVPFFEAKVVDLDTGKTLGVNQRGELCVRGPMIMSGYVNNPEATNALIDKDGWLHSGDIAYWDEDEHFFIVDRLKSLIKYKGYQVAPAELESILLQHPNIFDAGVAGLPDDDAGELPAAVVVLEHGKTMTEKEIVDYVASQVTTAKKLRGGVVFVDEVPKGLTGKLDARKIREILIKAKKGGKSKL

CN1CCc2cc(NC(=O)Nc3cccnc3)ccc21
Potency [1]: inactive

COc1cc(C(O)CO)ccc1OS(=O)(=O)O (stereo not given)
Potency [1]: inactive

N=c1ccn2c(n1)O[C@H]1[C@H](O)[C@@H](CO)O[C@H]12
Potency [1]: inactive | Potency [2]: inactive

CCCCC1C(=O)N(c2ccccc2)N(c2ccc(O)cc2)C1=O (stereo not given)
Potency [1]: inactive | Potency [3]: 15.8 µM (active)

Oc1c(Br)cc(Br)c2cccnc12
Potency [1]: inactive | Potency [2]: inactive

N#C/C(=C\c1c[nH]c2ccccc12)C(=O)c1ccc(O)c(O)c1
Potency [1]: inactive

CC1(C)CCC=[N+]1[O-]
Potency [1]: inactive
